Assay results published in PubChem BioAssay (Tox21).
Values joined by “and” are separate entries in the source; they are usually repeats but may differ in a detail not shown here. Equal entries are not always repeated. Results filed as inconclusive are left out. Where a call stands in place of a potency, no number is given. Active and inactive are the calls of the source. Unless noted, calls follow the shape of the dose curve; as a rule, active = well fitted curve in the direction sought with a large enough effect in the repeat runs; inconclusive = weak or mixed curves; inactive = no such curve, though single readings can be large; an effect the other way counts as inactive or inconclusive.

What was measured:
[1] = qHTS assay for small molecule agonists of the p53 signaling pathway (AID 651631; calls by dose curve; also: nearly all actives have a fitted effect of over 15% in size)
Outline: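 Testing took place in human colorectal HCT-116 cells with stable p53RE-driven beta-lactamase. After 16 h of compound exposure at 37 °C, a FRET substrate was added and fluorescence recorded 2 h later.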

[2] = qHTS assay for small molecules that induce genotoxicity in human embryonic kidney cells expressing luciferase-tagged ATAD5 (AID 651632); also: nearly all actives have a fitted effect of over 15% in size
Outline: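 Quantitative HTS in HEK293T expressing luciferase-tagged ATAD5, whose levels rise upon DNA damage. Exposure ran 16 hr at 37C and 5% CO2, with luminescence read 30 min after Amplite addition at room temperature.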

[3] = qHTS assay for small molecule agonists of the p53 signaling pathway - cell viability (AID 651633; calls by dose curve; also: series mostly up to about 83 µM; nearly all actives have a fitted effect of over 30% in size)
Outline: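 Viability counter-read: CellTiter-Glo luminescence (30 min, room temperature) in the same p53RE-bla plates. These plates had been exposed to compounds for 16 h at 37 C.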

[4] = qHTS assay for small molecules that induce genotoxicity in human embryonic kidney cells expressing luciferase-tagged ATAD5 - cell viability (AID 651634; calls by dose curve; also: nearly all actives have a fitted effect of over 25% in size)
Outline: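 After 15.5 hr incubation with compound at 37C, 5% CO2, HEK293T ATAD5-luciferase cells received CellTiter-Fluor reagent; fluorescence intensity was quantified following 30 min at 37C.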

[5] = qHTS assay to test for compound auto fluorescence at 590 nm (red) in HepG2 cells (AID 720674)
Outline: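 Red autofluorescence (Ex/Em 540/590 nm, Rose Bengal sodium equivalents) was measured in HepG2 cells, 2,000 per well in MEM plus 10% FBS, plated overnight at 37 C. Readings were taken 1 hr after adding 23 nL compound or DMSO, at 37 C and 5% CO2.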

[6] = qHTS assay to test for compound auto fluorescence at 535 nm (green) in HepG2 cells (AID 720675)
[7] = qHTS assay to test for compound auto fluorescence at 460 nm (blue) in HEK293 cells (AID 720678)
Outline: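 Intrinsic compound fluorescence is recorded in live HEK293 cultures after overnight incubation at 37C, 5% CO2, using excitation 405 nm and emission 460 nm. Values are referenced to triamterene.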

[8] = qHTS assay to test for compound auto fluorescence at 590 nm (red) in HEK293 cells (AID 720679)
Outline: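 Red autofluorescence, HEK293 cells: 2,000 cells/well; attach 4-5 hr 37C; add 23 nL cpd or DMSO; incubate o/n 37C 5% CO2; read Ex540/Em590; Rose Bengal sodium reference.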

[9] = qHTS assay for small molecule disruptors of the mitochondrial membrane potential - cell viability (AID 720634; calls by dose curve;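 also: human HepG2 liver cancer cells; series mostly up to about 83 µM; nearly all actives have a fitted effect of over 20% in size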)
Outline: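 ATP-based luminescent viability readout (CellTiter-Glo, 30 min, room temperature) in HepG2 cells multiplexed with the m-MPI membrane potential dye; compound exposure lasted 1 hr at 37 C.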

[10] = qHTS assay for small molecule disruptors of the mitochondrial membrane potential (AID 720635); also: potency is read from the fitted curve at half-maximal effect
Outline: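 Mitochondrial membrane potential tracked with Mito-MPS dye, red aggregates (ex 540/em 590 nm) against green monomers (ex 490/em 535 nm). Compound treatment 1 hr at 37C, dye 30 min in HepG2.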

SMILES | Potency [1] | Potency [2] | Potency [3] | Potency [4] | outcome [5] | outcome [6] | outcome [7] | outcome [8] | Potency [9] | Potency [10]
CCCCC1C(=O)N(c2ccccc2)N(c2ccccc2)C1=O | inactive | inactive | inactive | inactive | inactive | inactive | inactive | inactive |  | 
CCC1(c2ccccc2)C(=O)NCNC1=O | inactive |  | inactive |  | inactive | inactive | inactive | inactive | inactive | inactive
C[C@]12C=CC(=O)C=C1CC[C@@H]1[C@@H]2[C@@H](O)C[C@@]2(C)[C@H]1CC[C@]2(O)C(=O)CO | inactive | inactive | inactive | inactive | inactive | inactive | inactive | inactive | inactive | 
O=C(O)CCC(=O)O |  | inactive | inactive | inactive | inactive | inactive | inactive | inactive | inactive | inactive
CC(=O)OCC(COC(C)=O)OC(C)=O |  | inactive | inactive | inactive | inactive | inactive | inactive | inactive | inactive | inactive
CC(C)[C@@H]1CC[C@@H](C)C[C@H]1O |  | inactive | inactive | inactive | inactive | inactive | inactive | inactive | inactive | inactive
NC(=O)NC1NC(=O)NC1=O (stereo not drawn) | inactive | inactive | inactive | inactive | inactive | inactive | inactive | inactive | inactive | inactive
CCCC(CCC)C(=O)O |  | inactive |  | inactive | inactive | inactive | inactive | inactive | inactive | inactive
O=C(c1ccccc1)C(O)c1ccccc1 (stereo not drawn) |  | inactive | inactive | inactive | inactive | inactive | inactive | inactive |  | 
N=C(N)c1ccc(OCCCCCOc2ccc(C(=N)N)cc2)cc1 |  | inactive | inactive | inactive | inactive | inactive | inactive | inactive | inactive | 
C1N2CN3CN1CN(C2)C3 | inactive | inactive | inactive | inactive | inactive | inactive | inactive | inactive | inactive | inactive
O=C(O)CS |  | inactive | inactive | inactive | inactive | inactive | inactive | inactive | inactive | inactive
O=C1CN(/N=C/c2ccc([N+](=O)[O-])o2)C(=O)N1 | inactive | inactive | inactive |  | inactive | inactive | inactive | inactive | inactive | 21.1 µM (active) and 21.6 µM (active) and 21.7 µM (active)
Cc1ccc(C)c(OCCCC(C)(C)C(=O)O)c1 |  | inactive |  | inactive | inactive | inactive | inactive | inactive | inactive | inactive
O=S(=O)(O)NC1CCCCC1 |  |  |  | inactive | inactive | inactive | inactive | inactive | inactive | 
COc1c2occc2cc2ccc(=O)oc12 | inactive |  | inactive |  | inactive | inactive | inactive | inactive | inactive | 
NS(=O)(=O)c1cc(C(=O)O)c(NCc2ccco2)cc1Cl |  | inactive |  | inactive | inactive | inactive | inactive | inactive | inactive | 
CNC[C@H](O)c1cccc(O)c1 | inactive |  | inactive | inactive | inactive | inactive | inactive | inactive | inactive | inactive
C/C=C/c1ccc(OC)cc1 |  |  | inactive | inactive | inactive | inactive | inactive | inactive | inactive | 
Cc1ccccc1C(OCCN(C)C)c1ccccc1 (stereo not drawn) |  | inactive | inactive | inactive | inactive | inactive | inactive | inactive | inactive | 
CCCCCCCCCCCCCCCC(=O)O | inactive | inactive | inactive | inactive | inactive | inactive | inactive | inactive | inactive | inactive
O=NO |  |  | inactive | inactive | inactive | inactive | inactive | inactive | inactive | inactive
OC(Cn1cncn1)(Cn1cncn1)c1ccc(F)cc1F |  | inactive | inactive | inactive | inactive | inactive | inactive | inactive | inactive | inactive
O=C(O)c1cccc([N+](=O)[O-])c1 | inactive | inactive | inactive | inactive | inactive | inactive | inactive | inactive | inactive | inactive
O=C(O)CCCCC(=O)O | inactive |  | inactive |  | inactive | inactive | inactive | inactive |  | 
